Test results: PubChem BioAssay (NCI)
The panel holds about 79,000 compounds, 15% with a hit somewhere; the sample as a whole holds those more often. A number with no mark means an inactive call. Active and inactive are the calls of the source. Rule as the data show it: active = growth inhibition above about 70%; inactive = the rest.

How the values were obtained:
[1] = NCI Yeast Anticancer Drug Screen. Data for the rad50 strain (AID 155);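 also: 0% = growth of vehicle-only cultures of the same strain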; settings: S. cerevisiae rad50 strain growth inhibition, stronger effect = higher value
Outline: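 Inhibition values express reduced yeast growth in compound-treated cultures relative to vehicle-treated controls.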

[2] = NCI Yeast Anticancer Drug Screen. Data for the mec2-1 strain (AID 157); settings: S. cerevisiae mec2-1 strain, stronger effect = higher value
Outline: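 Compounds were applied to mec2-1 yeast cells. Their growth was then compared with that of vehicle-treated cultures to give growth inhibition.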

[3] = NCI Yeast Anticancer Drug Screen. Data for the sgs1 mgt1 strain (AID 161);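 also: 0% = growth of cultures given vehicle only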; settings: S. cerevisiae sgs1 mgt1 strain, stronger effect = higher value
Outline: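 Percent growth inhibition was derived by comparing compound-exposed mutant yeast with vehicle-exposed cultures. The strain carries alterations in DNA damage repair.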

[4] = NCI Yeast Anticancer Drug Screen. Data for the cln2 rad14 strain (AID 165);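 also: 0% = growth equal to vehicle treated cultures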; settings: S. cerevisiae cln2 rad14 strain, stronger effect = higher value
Outline: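 Strain: cln2 rad14 yeast, altered in cell cycle control and DNA damage repair. Read-out: growth inhibition vs vehicle.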

[5] = NCI Yeast Anticancer Drug Screen. Data for the bub3 strain (AID 167); settings: S. cerevisiae bub3 mutant strain, stronger effect = higher value
Outline: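 Steps: expose the mutant yeast strain to compound; grow alongside vehicle-treated cultures; measure growth; express inhibition against the vehicle cultures.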

[6] = NCI Yeast Anticancer Drug Screen. Data for the mlh1 rad18 strain (AID 175); settings: S. cerevisiae mlh1 rad18 strain growth inhibition, stronger effect = higher value
Outline: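 A repair-deficient yeast strain is exposed to test compound, and growth is scored relative to vehicle-treated controls.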

[7] = at 5.0 µM (retest, dose inferred, filed as 0.5)
[8] = at 50.0 µM (retest, dose inferred, filed as 5.0)

Row | SMILES | growth inhibition [1, 7] [%] | growth inhibition [1, 8] | growth inhibition ([1]; at 50.0 µM) | growth inhibition [2, 7] [%] | growth inhibition [2, 8] | growth inhibition ([2]; at 50.0 µM) | growth inhibition [3, 7] | growth inhibition [3, 8] | growth inhibition ([3]; at 50.0 µM) | growth inhibition [4, 7] | growth inhibition [4, 8] | growth inhibition ([4]; at 50.0 µM) | growth inhibition [5, 7] | growth inhibition [5, 8] | growth inhibition ([5]; at 50.0 µM) | growth inhibition [6, 7] [%] | growth inhibition [6, 8] | growth inhibition ([6]; at 50.0 µM)
1 | CC1C=C(COC(=O)Nc2ccccc2)ON1c1ccccc1 (configuration not stated) | -2 | 97% (active) | 98.2% (active) | -3 | 96% (active) | 98% (active) | -2% | 97% (active) | 98.2% (active) | -4% | 95% (active) | 98.3% (active) | -8% | 93% (active) | 98.5% (active) | -1 | 97% (active) | 97.8% (active)
2 | CCOC(=O)/C(=C/c1ccc2ccccc2c1)P(=O)(OCC)OCC | -17 | -15% | 76.6% (active) | 6 | -13% | 69.2% | -6% | -5% | 66.8% | 10% | 19% | 71.1% (active) | 16% | 9% | 75.5% (active) | -18 | -7% | 58%
3 | O=C(CCN1CCCCC1)/C(=C\c1ccc(Cl)cc1)c1ccccc1 | 5 | 95% (active) | 99% (active) | 7 | 99% (active) | 99.4% (active) | 37% | 100% (active) | 99.3% (active) | 14% | 91% (active) | 99.1% (active) | 20% | 98% (active) | 99% (active) | 16 | 99% (active) | 99.2% (active)
4 | COC(=O)[C@H]1O[C@H]1c1ccncc1 | 0 | -5% | 18.2% | 3 | -2% | 1.65% | 5% | -2% | 18.2% | -1% | -17% | 53.8% | 3% | -2% | 6.2% | 0 | -13% | 8.2%
5 | CCCCN(CCCC)Cc1ccc(NC(C(=O)c2ccccc2)c2ccccc2)cc1 (configuration not stated) | -5 | 46% | 85.8% (active) | 25 | 49% | 82.2% (active) | 5% | 86% (active) | 93.8% (active) | -1% | 34% | 97.2% (active) | 0% | 52% | 90.5% (active) | 22 | 72% (active) | 98.7% (active)
6 | O=C(/C=C/C=C/c1ccccc1)c1ccco1 | -7 | -16% | 83% (active) | 14 | 5% | 90.3% (active) | -10% | 28% | 91.7% (active) | 4% | 28% | 50.4% | -6% | 57% | 91.9% (active) | -19 | 44% | 76% (active)
7 | C[n+]1c(/C=C/c2ccc([N+](=O)[O-])cc2)ccc2ccccc21 | 6 | 85% (active) | 42% | -2 | 89% (active) | 60.8% | 2% | 77% (active) | 69.7% | 12% | 77% (active) | 82.7% (active) | -2% | 92% (active) | 11.7% | 16 | 92% (active) | 80.2% (active)
8 | CC(C)(CCBr)[N+](=O)[O-] | -151 | -161% | 0.55% | -47 | -54% | 16% | -61% | -62% | 8.35% | -52% | -68% | 43.9% | -75% | -84% | 5.85% | -225 | -127% | 0.35%
9 | Cc1c(C#N)c(N)nc2c(C(N)=O)nsc12 | -2 | -13% | 13.2% | -2 | -8% | 8.75% | -3% | -9% | 10.7% | -2% | -18% | 53.6% | 9% | 16% | -8.4% | -1 | -11% | 26.2%
10 | O=C(NCCCNCCNC(=O)c1cc(-c2ccccc2)nc2ccccc12)c1cc(-c2ccccc2)nc2ccccc12 | -22 | 93% (active) | 98.6% (active) | -12 | 98% (active) | 99.2% (active) | -4% | 89% (active) | 99.1% (active) | 28% | 94% (active) | 99.3% (active) | -23% | 99% (active) | 99.1% (active) | 5 | 98% (active) | 99.3% (active)
11 | CCOCCC(=O)NNc1ccccc1 | 7 | 43% | 26.2% | 0 | 36% | 6% | 6% | 41% | 42.2% | 5% | 56% | 56.8% | 8% | 83% (active) | 42.9% | 19 | 80% (active) | 58%
12 | CCN(CC)CCOC(=O)Cc1cccc2c(=O)cc(-c3cccs3)oc12 | 18 | 17% | 18.7% | 9 | 16% | -9.35% | 14% | 18% | -16.4% | 17% | 17% | 8.25% | 4% | 14% | -20.6% | 10 | 16% | -36%
13 | CN(C)c1nc(N(C)C)oc(=[N+](C)C)n1 | -2 | -13% | 9.7% | 3 | -8% | 9.35% | 0% | -9% | 7.8% | 3% | 1% | 57.3% | 3% | 15% | -7.45% | 1 | -13% | 30.4%
14 | CC(=O)OC1(C)C(=C(Cl)Cl)C2c3ccccc3C1c1ccccc12 (configuration not stated) | 0 | 91% (active) | 92.7% (active) | 19 | 88% (active) | 82.2% (active) | 2% | 92% (active) | 94.3% (active) | 7% | 89% (active) | 64.4% | -4% | 93% (active) | 93.2% (active) | 10 | 91% (active) | 93.8% (active)
15 | CCN(CC)C(=S)N/N=C/c1cc([N+](=O)[O-])ccc1O | -21 | 63% | 37% | 15 | 88% (active) | 79.8% (active) | 36% | 87% (active) | 54.4% | -3% | 66% | 59% | 16% | 76% (active) | 56.5% | 12 | 80% (active) | 14.8%
16 | Cn1c(N)c(N=Nc2ccc(S(N)(=O)=O)cc2)c(=O)n(C)c1=O | 0 | 24% | -23.8% | 22 | -4% | -6.75% | 7% | 10% | -36.8% | 27% | 8% | 28.7% | 6% | 9% | -44.8% | 5 | 10% | -9.4%
17 | CC(=O)N(c1ccccc1)c1nc2ccccc2s1 | -8 | 1% | -41.2% | -4 | -4% | -22.9% | -6% | -4% | -22.6% | -2% | -6% | -42.6% | 30% | 59% | 75.7% (active) | -25 | -51% | -30.3%
18 | CN(C)c1ccc(C2ON=C(c3ccccc3)N2C23CC4CC(CC(C4)C2)C3)cc1 (configuration not stated) | 0 | 36% | -11.6% | -11 | 3% | -3.05% | -5% | 33% | -7.15% | 8% | 2% | 55.3% | 14% | 13% | -11.1% | 4 | 5% | -24%
19 | CC(NNC(=S)N(C)C1CCCCC1)c1cc2ccccc2cn1 (configuration not stated) | 48 | 92% (active) | 86.8% (active) | 55 | 94% (active) | 75.3% (active) | 97% (active) | 94% (active) | 85.5% (active) | 94% (active) | 92% (active) | 79.8% (active) | 94% (active) | 95% (active) | 84% (active) | 51 | 93% (active) | 83% (active)
